Consider six compounds from PubChem BioAssay (NCATS).

Several values for one entry are separate records, joined by “and”; a condition that tells them apart may be missing. Equal entries are not always repeated. Results filed as inconclusive are left out. Activity calls are given as the source filed them. Unless noted, the call rests on the fitted dose curve; in most records, active means well fitted curve in the direction sought with a large enough effect; inconclusive means small, poorly fitted or top-dose-only effect, or another doubt; inactive means no such curve, though single readings can be large; an effect the other way counts as inactive or inconclusive.

Assay [1] in a line: Drug repurposing screens with cells derived from glioblastoma tumor samples (AID 1345199). Further: potency means the concentration at half of the fitted maximal effect. On activity, negative = cell killing: on the % scale 0 is the no-effect control and ±100 the full control effect. On all read-outs here: nearly all actives have a fitted effect of over 40% in size. Particulars: GBM patient neurospheres viability, ATP luminescence, 48 h; for Potency: tumour line A. The method, boiled down: (§1)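 Four patient lines of CD133+ GBM neurospheres were screened at several concentrations; hits were retested in those lines plus three slower-growing GBM lines, using 48-hour treatment and ATP-based viability.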

The nature of assay [2]: P-glycoprotein substrates identified in KB-3-1 adenocarcinoma cell line, qHTS therapeutic library screen (AID 1346986). Further: nearly all actives have a fitted effect of over 60% in size.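 Further: potency means the concentration at half of the fitted maximal effect; potency is for cytotoxicity meaning loss of cell viability.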 The method, boiled down: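 Resistance attributable to P-gp was assessed by comparing AC50 in KB-8-5-11 with parental KB-3-1 and by tariquidar reversal. Cells were exposed 72 h and viability read by CellTiter-Glo.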
Assay [3] in a line: P-glycoprotein substrates identified in KB-8-5-11 adenocarcinoma cell line, qHTS therapeutic library screen (AID 1346987). Further: nearly all actives have a fitted effect of over 65% in size. Further: potency means the concentration at half of the fitted maximal effect. The method, boiled down: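 Steps: plate 500 KB-8-5-11 cells/well in DMEM + 10% FCS (colchicine removed); pin compounds in dose-response; incubate 72 h, 37 degree C, 5% CO2; add CellTiter-Glo, 5 min; read luminescence.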
For orientation: In qHTS, concentration-response curves come from the screen itself.

The subject of assay [4] is Zika virus NS2B-NS3 protease. Kind of assay: Primary screen GU AMC qHTS for Zika virus inhibitors (AID 1347154).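 Further: 0% = no-inhibitor control and -100% = no-enzyme control; nearly all actives have a fitted effect of over 70% in size.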 The method in brief:
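Unlinked Zika NS2B hydrophilic domain/NS3 protease domain noncovalent complex (25 nM final) in 10 mM Tris-HCl pH 8.0, 0.01% Tween 20, with AMC peptide substrate. Fluorescence (ex 340, em 450 nm) change over 15 min, room temperature; percent inhibition fitted to 4-parameter Hill equation.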

A short description of assay [5]: Primary qHTS for small molecule stabilizers of the endoplasmic reticulum resident proteome: Secreted ER Calcium Modulated Protein (SERCaMP) assay (AID 1508630). Further: on the % scale 0 is the no-effect control and ±100 the full control effect. The method, boiled down: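 GLuc-SERCaMP-expressing SH-SY5Y cells, pretreated 16 h with compound, are challenged with thapsigargin to empty ER calcium stores; after 4 h, coelenterazine is added directly to the medium and luminescence is imaged.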

Assay [6] is described as follows: Primary qHTS for inhibitors of nuclear receptor binding SET domain protein 2 (NSD2) in an isogenic RCH-ACV NSD2 p.E1099K mutant (9B) (AID 1645876). Further: nearly all actives have a fitted effect of over 70% in size. Further: potency means the concentration at half of the fitted maximal effect.
A short description of assay [7]: Primary qHTS for inhibitors of nuclear receptor binding SET domain protein 2 (NSD2) in an RCH-ACV wild type WT cells (2C) (AID 1645877). Further: nearly all actives have a fitted effect of over 70% in size. Further: potency means the concentration at half of the fitted maximal effect.
Assay [8] concerns the target Glutathione peroxidase 1 (Homo sapiens) (UniProt P07203). The assay can be described thus: Primary qHTS Assay for Inhibitors of Recombinant Selenoprotein Glutathione Peroxidase 1 (GPX1) (AID 1845191). Further: nearly all actives have a fitted effect of over 65% in size. The method in brief: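 Recombinant GPX1 (10 nM final) was preincubated with compound for 30 min at room temperature, then reacted with 1 mM GSH, 0.5 mM CHP, 0.5 mM NADPH and 100 nM glutathione reductase; NADPH fluorescence (340/450 nm) was read at 0 and 15 min.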

Assay [9] concerns the target Luciferin 4-monooxygenase (Photinus pyralis) (UniProt P08659). Kind of assay: Biochemical firefly luciferase enzyme assay for NPC (AID 624030).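 Further: purified P. pyralis luciferase at 10 nM with luciferin and ATP substrate; 0% = DMSO and -100% = full luciferase inhibition by PTC124 control; nearly all actives have a fitted effect of over 70% in size.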 The method in brief:
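Counter-screen for direct inhibition of the luciferase enzyme by approved-drug library compounds, run at 10 nM enzyme in 50 mM Tris acetate (final). Luminescence was read within 5 min of enzyme-buffer addition and normalized to PTC124 versus DMSO (0%).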

A further assay concerns astro (control astrocytes). Kind of assay: Drug repurposing screens with cells derived from glioblastoma tumor samples (AID 1345199). Further: nearly all actives have a fitted effect of over 40% in size. Further: potency means the concentration at half of the fitted maximal effect. Particulars: viability, ATP luminescence, 48 h; series mostly up to 45.9 µM. The method, boiled down:
as §1

Assay [10] in a line: AP1 Signaling Pathway (AID 357; active means well fitted curve in either direction with a large enough effect, not every such curve was filed as active; further: on the % scale 0 is the no-effect control and ±100 the full control effect). Particulars: ME-180 AP-1-bla reporter, EGF-induced, beta-lactamase ratio, 5 h; at 17.2 µM (top of the series). The method, boiled down: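 Cells are seeded overnight, exposed to compound titrations and an EC50 level of EGF for 5 hours at 37 °C, then loaded with CCF4 dye for 2.5 hours. Beta-lactamase activity under the AP-1 element is read as a blue/green ratio.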

Assay [11] can be described thus: Stat Signaling Pathway (AID 446; active means well fitted curve in either direction with a large enough effect, not every such curve was filed as active;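 further: ME-180 cervical cancer cells given 40 pM IL-6 alongside compound; SIE-controlled beta-lactamase reporter measured as 460/530 nm FRET emission ratio; on the % scale 0 is the no-effect control and ±100 the full control effect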). The following applies: ME-180 (cervical carcinoma) SIE beta-lactamase reporter, IL-6 stimulated, 5 h; at 17.2 µM (top of the series). The method in brief:
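ME-180 SIE-bla cells; overnight plating; cpd + IL-6 40 pM, 5 h, 37 C; LiveBLAzer 2.5 h RT; 460/530 nm emission ratio. Normalized to 300 pM IL-6 and 125 nM JAK inhibitor controls.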

Assay [12] has as its target Glucocorticoid receptor (Homo sapiens) (UniProt P04150). The assay can be described thus: GR-GFP Redistribution (AID 450;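 active means compounds whose dose series gives a full or clear partial fitted curve of increased nuclear translocation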; further: potency means the concentration at half of the fitted maximal effect). The following applies: U2OS GR-GFP nuclear translocation, laser cytometry, 2 h.
Assay [13] in a line: qHTS to identify inhibitors of the type 1 interferon - major histocompatibility complex class I in skeletal muscle: primary screen against the NCATS Mechanism Interrogation Plate v5.0 (MIPE) Libary (AID 1347411). Further: potency means the concentration at half of the fitted maximal effect; nearly all actives have a fitted effect of over 65% in size. The method in brief:
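Luminescence from HiBiT-tagged endogenous HLA-B*08:01 served as the MHC class I read-out. CRISPR-engineered C25cl48 human myoblasts received 4.0 ng/ml IFN-beta plus compound for 24 hrs, with an 11-point, 1:3 series topping at 46 uM final.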

The target in assay [14] is Phospholipid hydroperoxide glutathione peroxidase GPX4 (Homo sapiens) (UniProt P36969). Kind of assay: Primary qHTS Assay for Inhibitors of Recombinant Selenoprotein Glutathione Peroxidase 4 (GPX4) (AID 1845192). Further: on the % scale 0 is the no-effect control and ±100 the full control effect; nearly all actives have a fitted effect of over 65% in size. The following applies: outcome: dose series up to 50 µM unless noted. The method, boiled down:
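GR-coupled readout: 100 nM GR, 1 mM GSH, 0.5 mM NADPH; NADPH fluorescence (ex 340/em 450 nm) read at t=0 and after 15 min RT. GPX4 200 nM, preincubated 30 min with compound; substrate 0.5 mM CHP.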

Assay [15] can be described thus: qHTS drug screen for cell cycle checkpoint inhibitors in PARPi-resistant BRCA-mutant ovarian cancer cell lines. (AID 1963452; calls by dose curve). The following applies: PEO1/OlaR viability, CellTiter-Glo luminescence, 96 h, stronger effect = lower value. The method in brief:
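PEO1, PEO4 and PEO1/OlaR ovarian cancer cells, 600 per well, exposed 96 h at 37C to a dilution series. Viability read by CellTiter-Glo luminescence, normalized to DMSO and empty wells; activity summarized as Z-AUC.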

Assay [16] is described as follows: qHTS assay to identify inhibitors of the type 1 interferon - major histocompatibility complex class I in skeletal muscle: Counter screen cell viability and HiBit confirmation (AID 1347412). Further: nearly all actives have a fitted effect of over 60% in size. Further: potency means the concentration at half of the fitted maximal effect. The following applies: iHSKM muscle cells + IFN-b, HiBiT or CellTiter-Glo, 24 h. The method, boiled down: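 Myoblasts (C25cl48, HLA-B HiBiT) seeded in medium without dexamethasone, IFN-b 4 ng/ml added except unstimulated columns; 1 hr later compounds pinned (12-pt 1:3, top 46 uM final). Incubated 24 hrs, lysed 10 min, luminescence measured.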

The mark [17] stands for this setting: at 45.9 µM (top of the series), tumour line D.
Where [18] appears, read: at 45.9 µM (top of the series), tumour line B.
Setting [19] is: at 46.1 µM (top of the series), tumour line C.

Chain of Glutathione peroxidase 1 (Homo sapiens) (P07203 whole entry, looked up): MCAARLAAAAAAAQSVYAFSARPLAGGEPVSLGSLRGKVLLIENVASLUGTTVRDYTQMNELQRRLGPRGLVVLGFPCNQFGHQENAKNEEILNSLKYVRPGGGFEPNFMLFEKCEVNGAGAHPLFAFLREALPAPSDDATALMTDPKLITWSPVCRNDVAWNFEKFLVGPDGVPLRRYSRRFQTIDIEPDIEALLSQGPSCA
Chain of Phospholipid hydroperoxide glutathione peroxidase GPX4 (Homo sapiens) (P36969 whole entry, looked up): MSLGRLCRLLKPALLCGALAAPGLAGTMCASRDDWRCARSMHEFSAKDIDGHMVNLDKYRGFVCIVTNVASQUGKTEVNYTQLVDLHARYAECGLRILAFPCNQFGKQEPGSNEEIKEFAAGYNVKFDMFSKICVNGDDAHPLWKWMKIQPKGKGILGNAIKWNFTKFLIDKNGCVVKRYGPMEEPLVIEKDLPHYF
Chain of Glucocorticoid receptor (Homo sapiens) (P04150 whole entry, looked up): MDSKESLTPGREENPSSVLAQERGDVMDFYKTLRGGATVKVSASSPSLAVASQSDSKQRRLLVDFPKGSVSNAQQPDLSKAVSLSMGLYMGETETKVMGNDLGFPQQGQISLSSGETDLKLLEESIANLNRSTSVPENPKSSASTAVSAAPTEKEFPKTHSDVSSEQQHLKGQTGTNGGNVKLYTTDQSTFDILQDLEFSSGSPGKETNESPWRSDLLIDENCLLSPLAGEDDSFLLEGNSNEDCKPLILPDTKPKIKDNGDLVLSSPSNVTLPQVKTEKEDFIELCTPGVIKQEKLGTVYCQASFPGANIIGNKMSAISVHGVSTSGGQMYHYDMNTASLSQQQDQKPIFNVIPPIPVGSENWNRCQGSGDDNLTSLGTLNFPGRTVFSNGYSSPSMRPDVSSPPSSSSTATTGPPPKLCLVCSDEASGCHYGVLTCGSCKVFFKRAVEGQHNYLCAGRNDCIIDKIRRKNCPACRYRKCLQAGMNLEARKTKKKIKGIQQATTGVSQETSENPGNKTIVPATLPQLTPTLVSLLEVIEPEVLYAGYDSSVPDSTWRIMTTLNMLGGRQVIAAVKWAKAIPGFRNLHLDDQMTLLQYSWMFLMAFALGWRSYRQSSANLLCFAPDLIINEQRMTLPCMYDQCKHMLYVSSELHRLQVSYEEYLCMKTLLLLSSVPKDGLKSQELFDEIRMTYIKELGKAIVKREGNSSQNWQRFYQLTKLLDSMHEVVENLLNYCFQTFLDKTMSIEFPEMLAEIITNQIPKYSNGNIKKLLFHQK
Chain of Luciferin 4-monooxygenase (Photinus pyralis) (P08659 whole entry, looked up): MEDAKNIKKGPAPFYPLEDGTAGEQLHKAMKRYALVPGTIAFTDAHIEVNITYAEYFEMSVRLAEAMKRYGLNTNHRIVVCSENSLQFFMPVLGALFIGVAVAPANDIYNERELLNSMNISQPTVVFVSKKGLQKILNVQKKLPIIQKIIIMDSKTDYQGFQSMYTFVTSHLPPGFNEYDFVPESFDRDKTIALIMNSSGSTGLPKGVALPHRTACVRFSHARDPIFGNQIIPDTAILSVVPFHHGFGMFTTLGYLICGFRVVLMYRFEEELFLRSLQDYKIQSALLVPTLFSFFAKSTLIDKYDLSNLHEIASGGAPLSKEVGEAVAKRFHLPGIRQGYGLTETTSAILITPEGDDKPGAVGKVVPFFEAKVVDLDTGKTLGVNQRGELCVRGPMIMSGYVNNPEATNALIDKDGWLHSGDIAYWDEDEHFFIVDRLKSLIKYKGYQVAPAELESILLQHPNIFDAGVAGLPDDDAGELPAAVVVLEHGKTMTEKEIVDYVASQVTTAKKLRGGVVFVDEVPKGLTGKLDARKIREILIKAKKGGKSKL

Turning to `C/C1=C2N=C(/C=C3N=C(/C(C)=C4\[N-]C(C(CC(N)=O)C4(C)CCC(=O)NCC(C)OP(=O)([O-])OC4C(CO)OC(n5cnc6cc(C)c(C)cc65)C4O)C4(C)N=C1C(CCC(N)=O)C4(C)CC(N)=O)C(CCC(N)=O)C\3(C)C)C(CCC(N)=O)C/2(C)CC(N)=O.[CH3-].[Co+3]` (stereo not given), the activity, negative = cell killing in assay [1] (setting [17]) was -36.9% (inactive).
In the case of `CCCCCCCCCCCCC/C=C/[C@@H](O)[C@H](CO)N(C)C`, the activity change, negative = cytotoxicity in [2] was -2.89% [at 5.11 µM] (inactive). In addition, the outcome in [3] is “inactive [at 5.11 µM]”. The activity change, negative = inhibition in [4] is 11% [at 6.83 µM] (inactive) and 6.76% [at 6.83 µM] (inactive); in assay [5], -20.6% [at 3.88 µM] (inactive). Besides, the activity change, negative = viability loss in assay [6] is -1.18% [at 4.96 µM] (inactive). Besides, the activity change, negative = cell killing in [7] was 4.48% [at 4.96 µM] (inactive).
In the case of `C#Cc1cccc(Nc2ncnc3cc(OC)c(OC)cc23)c1`, the Potency was 5.17 µM (active) in [2], 9.2 µM (active) in assay [3], 14.6 µM (active) in assay [6] and 20.6 µM (active) in [7]. Also, the Potency entry in assay [4] and in assay [8] was “inactive” throughout.
On to `CN(CC(=O)N1CCOCC1)Cc1c(Cl)cccc1NC(=O)c1ccccc1`, for which the Potency entry (in assay [9]; in assay [8]; in the assay on astro) was “inactive” in each case. The figures for the activity, negative = cell killing in [1] (setting [18]), in assay [1] (setting [17]) and in assay [1] (setting [19]) were -3.67% (inactive), -22.4% (inactive) and -9.11% (inactive), respectively. Besides, in assay [1], the Potency is 35.5 µM (active).
`CCOC(=O)CCC(=O)O[C@H]1[C@H](O[C@@H]2[C@@H](C)[C@H](O[C@H]3C[C@@](C)(OC)[C@@H](O)[C@H](C)O3)[C@@H](C)C(=O)O[C@H](CC)[C@@](C)(O)[C@H](O)[C@@H](C)C(=O)[C@H](C)C[C@@]2(C)O)O[C@H](C)C[C@@H]1N(C)C`: the activity change, negative = inhibition in [10] is -0.678% (inactive). For the same compound, in assay [11], the activity, negative = inhibition is 1.81% (inactive). Besides, the Potency was > 20.6 µM (inactive) in assay [12] and 35.5 µM (active) in assay [1]. In addition, the activity, negative = cell killing in assay [1] (setting [18]) is -6.36% (inactive); in assay [1] (setting [17]), -16.9% (inactive); in assay [1] (setting [19]), 1.07% (inactive). Further, the Potency result in the assay on astro was “inactive”.
Take `CN1CCC(c2c(O)cc(O)c3c(=O)cc(-c4ccccc4Cl)oc23)C1CO` (stereo not given): the Potency is 0.92 µM (active) in assay [2]; 5.17 µM (active) in assay [3]; 0.739 µM (active) in assay [13]; 0.417 µM (active) in [6]; 0.332 µM (active) in assay [7]; 0.787 µM (active) in assay [16] (HiBiT). For the same compound, the Potency result in [8] and in [14] was “inactive” throughout. The Z-AUC in [15] is -0.419 (inactive); in assay [15] (measured here: PEO1 parental Z-AUC), -1.06; in assay [15] (measured here: PEO4 Z-AUC), -0.725. The activity change, negative = inhibition in assay [16] (Viability, at 45.9 µM (top of the series)) was -2.93% (inactive).
